Assay results as given in PubChem BioAssay (NCATS).
Records with an inconclusive call do not appear. Entries that show only a call come without a potency. Active and inactive are the calls of the source. Calls follow the shape of the dose curve; as a rule, active = well fitted inhibition curve with a large enough effect; inconclusive = small, poorly fitted or top-dose-only effect; inactive = flat fitted curve, though single readings scatter.

assay: P-glycoprotein substrates identified in KB-8-5-11 adenocarcinoma cell line, qHTS therapeutic library screen (AID 1346987); conditions: KB-8-5-11 (P-gp overexpressing) viability, CellTiter-Glo, 72 h; series mostly up to 44.5 µM; also: nearly all actives have a fitted effect of over 65% in size
How it was run: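 Compounds are pinned in dose-response onto KB-8-5-11 cells (500 cells/well, colchicine-free medium) and left 72 h at 37 degree C. CellTiter-Glo luminescence then yields AC50 values.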
Potency is read from the fitted curve at half-maximal effect.

Compound	Potency	activity change, negative = cytotoxicity	outcome
CC1=CCC2C(C)(C)CCC[C@]2(C)[C@@]12CC[C@](C)(CC(=O)O)O2 (some centres undefined)	inactive		
O=C(O)c1cccc(S(=O)(=O)N2CCc3ccccc3C2)c1	inactive		
CCN(Cc1cccnc1)C(=O)CN(c1ccc(OC)nc1)S(=O)(=O)c1ccccc1C	inactive		
CC(C)c1cc2c(c(O)c1O)[C@@]13CCCC(C)(C)[C@@H]1[C@H](OC3=O)C2=O	inactive		
CC1CC(=O)C2=C(CCC3(O)C(O)c4c(O)cccc4C(=O)C23O)C1 (centres undefined)	inactive		
CC(=O)CCC1=C(C)C(O[C@@H]2O[C@H](CO)[C@@H](O)[C@H](O)[C@H]2O)C(O)CC1(C)C (some centres undefined)	inactive		
COC(=O)C1=COC(O[C@@H]2O[C@H](CO)[C@@H](O)[C@H](O)[C@H]2O)[C@H]2[C@@H]1[C@H](OC(=O)CCc1ccc(O)cc1)C[C@]2(C)O (some centres undefined)	inactive		
CO/N=C(/C(=O)N[C@@H]1C(=O)N2C(C(=O)O)=C(Cn3ccc(=N)n3CCO)CS[C@H]12)c1csc(N)n1	inactive		
CC(C)N(CCCCOCC(=O)NS(C)(=O)=O)c1cnc(-c2ccccc2)c(-c2ccccc2)n1	inactive		
Cc1cnc(Nc2ccc(F)cc2Cl)nc1-c1c[nH]c(C(=O)NC(CO)c2cccc(Cl)c2)c1 (centres undefined)	3.66 µM (active)		
O=C(O)c1cc2cccc([N+](=O)[O-])c2[nH]1	inactive		
COc1cc(O)cc(C)c1C(=O)O[C@H]1[C@@H](OC(C)=O)[C@H](n2ccc(=O)[nH]c2=O)O[C@@H]1CO	inactive		
C=C1C[C@]23C[C@H]1CC[C@H]2[C@@]12CC[C@H](O)[C@@](C)(C(=O)O1)[C@H]2[C@@H]3C(=O)O	inactive		
CC1(C)CC(=O)C2=C(C1)NC(=S)NC2c1cccc(O)c1 (centres undefined)	5.8 µM (active)		
CC1(C)CCC2(C(=O)OC3OC(CO)C(O)C(O)C3O)CCC3(C)C(=CCC4C5(C)CCC(O)C(C)(C(=O)O)C5CCC43C)C2C1O (centres undefined)	inactive		
COc1cc(-c2ncn(/C=C\C(=O)OC(C)C)n2)cc(C(F)(F)F)c1	0.259 µM (active)		
CCOc1cc(C(=O)N2CCC(N3CCN(C)CC3)CC2)ccc1Nc1ncc2c(n1)N(C1CCCC1)c1ccccc1C(=O)N2C	13 µM (active)		
CC1(C)CCCC2(C)C=C(C(=O)O)C(O)CC12 (centres undefined)	inactive		
C[C@@H]1O[C@@H](O[C@H]2[C@H](O[C@H]3[C@H](O[C@H]4CC[C@@]5(C)C(CC[C@]6(C)C5CC=C5[C@@H]7CC(C)(C)C[C@@H](O)[C@]7(C)CC[C@]56C)[C@@]4(C)CO)O[C@H](C(=O)O)[C@@H](O)[C@@H]3O)OC[C@H](O)[C@@H]2O)[C@H](O)[C@H](O)[C@H]1O (some centres undefined)		3.08% [at 9.29 µM] (inactive)	
C=C1CCC2C(C(C)(C)O)CCC2(C)CC(O)C(=C)CCC1O (centres undefined)	inactive		

Compound	Potency	activity change, negative = cytotoxicity	outcome
COc1cc2c(cc1OC)N1C(=O)C[C@]34C=CCN5CC[C@@H]2[C@@H](CC3)[C@]514	inactive		
CNS(=O)(=O)c1ccccc1Nc1nc(Nc2ccc(N3CCN(C)CC3)cc2OC)ncc1Cl	0.651 µM (active)		
COc1ccc(C(=O)n2c(C)c(Cc3cccc(O[C@@H](C)C(=O)O)c3)c3cc(OC(F)(F)F)ccc32)cc1	inactive		
CC(C)C(NC(=O)c1ccc2ccccc2n1)C(=O)NC(CC(=O)O)C(=O)COc1c(F)cccc1F (centres undefined)	inactive		
C=CC/C=C\C/C=C\CCCCCCCc1cccc(O)c1C(=O)O	inactive		
CC1=CC(=O)C2(OC3OC(C)C(O)C(OC(=O)/C=C/c4ccccc4)C3O)C=COC(OC3OC(CO)C(O)C(O)C3O)C12 (centres undefined)	inactive		
C/C=C(/COC(=O)/C(C)=C/C)C(=O)OC(CC)c1ccc(OC)c(OC)c1 (centres undefined)	inactive		
CC(=O)O[C@H]1C[C@@]2(C)[C@@H](CC[C@H]3[C@@]4(C)C=CC(=O)[C@@H](C)[C@@H]4[C@H](O)C(=O)[C@@]32C)/C1=C(/CCC=C(C)C)C(=O)O	inactive		
CC1OC2OC(=O)C3(C)CC4=C(CO)C5=C(CC(=O)C4(C)C(C1=O)C23)C(C)(C)OC(=O)C5 (centres undefined)	inactive		
COc1cc2nc(N3CCC(N4CCCCC4)CC3)nc(NC3CCCCCC3)c2cc1OC	5.17 µM (active)		
C[C@@H]1C(=O)OC[C@H]2C(C(=O)O)=C[C@@H]3CC(C)(C)C[C@]312	inactive		
CC1(C)CC[C@]2(C(=O)O[C@@H]3O[C@H](CO)[C@@H](O)[C@H](O)[C@H]3O)CC[C@]3(C)C(=CCC4[C@@]5(C)CC[C@H](O[C@@H]6O[C@H](C(=O)O)[C@@H](O)[C@H](O[C@@H]7O[C@H](CO)[C@H](O)[C@H](O)[C@H]7O)[C@H]6O)C(C)(C)C5CC[C@]43C)C2C1 (some centres undefined)			inactive [at 9.29 µM]
CCC(CC)C(=O)Nc1sc2c(c1C#N)CCC(C(C)(C)CC)C2 (centres undefined)	inactive		
C=C[C@H]1[C@H](O[C@@H]2O[C@H](CO)[C@@H](O)[C@H](O)[C@H]2O)OC=C(C(=O)OC)[C@H]1CC(=O)O	inactive		
O=C1C=CC(O)(/C=C/C(=O)OC[C@H]2O[C@@H](Oc3ccc(O)cc3)[C@H](O)[C@@H](O)[C@@H]2O)C=C1	inactive		
COC(=O)C1=CO[C@@H](O[C@@H]2O[C@H](CO)[C@@H](O)[C@H](O)[C@H]2O)[C@H]2[C@@H]1CC(OC)O[C@@H]2C (some centres undefined)	inactive		
OC/C=C/c1ccc(O[C@@H]2O[C@H](CO)[C@@H](O)[C@H](O)[C@H]2O)cc1	inactive		
COc1cc2oc(-c3ccc(O)cc3O)cc2c(OC)c1CC=C(C)C	inactive		
C=C(C(=O)O)C1CCC2(C)CCC(O)C(C)(O)C2C1 (centres undefined)	inactive		
